PubChem BioAssay (NCI)
About 83,000 compounds went through this panel and 20% of them were active in at least one assay; those are over-represented in the sample as a whole.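 The endpoint reported here, percent growth, reads 100 for growth as untreated, 0 for no net growth and -100 for all cells dead.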 A number with no mark means an inactive call. Active and inactive are the calls of the source. How the source made its calls: active means growth percent below 10; inactive means the rest.

Assays:
Assay in all cases: NCI-60 one-dose screen, 48 h (100 = growth as untreated, 0 = no growth, -100 = all killed)
Settings in all cases: 10 µM unless noted
SK-MEL-2 melanoma = tested on: SK-MEL-2 melanoma
EKVX NSCLC = tested on: EKVX NSCLC
SN12C renal = tested on: SN12C renal
UO-31 renal = tested on: UO-31 renal
TK-10 renal = tested on: TK-10 renal
ACHN renal = tested on: ACHN renal
CAKI-1 renal = tested on: CAKI-1 renal
A498 renal = tested on: A498 renal
CCRF-CEM leukemia = tested on: CCRF-CEM leukemia
MOLT-4 leukemia = tested on: MOLT-4 leukemia

| SMILES | growth (SK-MEL-2 melanoma) | growth (EKVX NSCLC) | growth (SN12C renal) | growth (UO-31 renal) | growth (TK-10 renal) | growth (ACHN renal) | growth (CAKI-1 renal) | growth (A498 renal) | growth (CCRF-CEM leukemia) | growth (MOLT-4 leukemia) |
| --- | --- | --- | --- | --- | --- | --- | --- | --- | --- | --- |
| O=C1OC(c2ccc(Cl)c(Cl)c2)=C/C1=C/c1cccc([N+](=O)[O-])c1 | 102% | 91.8% | 93% | 68% | 179% | 100% | 91.3% | 101% | 103% | 103% |
| COC(=O)[C@]12CC[C@@H](C)[C@H](C)[C@@H]1C1=CC(=O)[C@@H]3[C@@]4(C)C[C@@H](OC(C)=O)[C@H](OC(C)=O)[C@@](C)(COC(C)=O)[C@@H]4C(=O)C[C@@]3(C)[C@]1(C)CC2 | 75.6% | 57.8% | 57.1% | 42.5% | 74% | 31.8% | 30.5% | 53% | 17% | 4.9% (active) |
| CN1CCN(c2ccc3nc(-c4[nH]ncc4Nc4ncnc5[nH]ccc45)[nH]c3c2)CC1 | -27.8% (active) | 2.05% (active) | 2.59% (active) | -9.13% (active) | -9.08% (active) | 0.294% (active) | 1.7% (active) | -45.7% (active) | 4.45% (active) | -13.6% (active) |
| Cc1cc(C)n(Cc2cc(C(C)(C)C)cc(C(C)(C)C)c2)c(=O)c1C#N | 107% | 75.2% | 90% | 80.5% | 107% | 98.4% | 104% | 97% | 87.9% | 76.6% |
| N#CCCCCCn1c2ccccc2c2c3[nH]c(=O)[nH]c(=O)c3c3c4ccccc4n(CCCCCC#N)c3c21 | 78.5% | 80.7% | 26.2% | 61.1% | 65.6% | 54% | 93.2% | 54.5% | 74.5% | 69.5% |
| COc1cc2c(cc1-c1c(C)noc1C)ncc1nc(C3CC3)n([C@H](C)COC(F)F)c12 | 74.1% | 56.9% | 71.4% | 21.6% | 26.5% | 40.6% | 34.1% | 0.499% (active) | 52% | 42.2% |
| C[Si](C)(C)Cc1ccccc1 | 163% | 110% | 108% | 95.9% | 122% | 106% | 98.5% | 164% | -49.7% (active) | 118% |
| C=C(C)[C@@H]1CC[C@]2(C(=O)NNC(=O)c3cccnc3)CC[C@]3(C)[C@H](CC[C@@H]4[C@@]5(C)CCCNC(C)(C)[C@@H]5CC[C@]43C)[C@@H]12 | 100% | 94.3% | 83.7% | 64% | 158% | 98.1% | 76% | 88.1% | 65.6% | 40.1% |
| Cn1c(=O)c2c(ncn2CCC(=O)Nc2ccc(F)cc2)n(C)c1=O | 104% | 101% | 105% | 90% | 95% | 110% | 92.9% | 103% | 97.5% | 101% |
| Clc1ccc2[nH]cc(-c3nc(-c4c[nH]c5ncccc45)cs3)c2c1 | 48.1% | 42.7% | 56.7% | 22.2% | 46.1% | 25.9% | 17.1% | 60.2% | 31.2% | 16.1% |
| C=C(C)[C@@H]1CC[C@]2(C)[C@H](CC[C@@H]3[C@H]4[C@H]5OC[C@@]4(CCC5(C)C)CC[C@]32C)[C@@]1(C)CCCN | 101% | 71.2% | 75.6% | 63.8% | 130% | 59% | 3.89% (active) | 118% | 51.8% | 10.5% |
| CCOC(=O)C/C(=C\c1ccccc1)C(C)=O | 89.3% | 102% | 105% | 99.3% | 96.3% | 107% | 94.5% | 114% | 90.3% | 93.8% |
| CC(=O)Oc1ccccc1C(=O)/C=C/c1cccc([N+](=O)[O-])c1 | 96.2% | 75.6% | 78.9% | -28.1% (active) | 134% | 75.3% | 67.6% | 92.6% | 5.04% (active) | 50.8% |
| CC(=O)O[C@H]1CC[C@]2(C)[C@H]3CC=C4[C@@H]5[C@H](C)[C@@H](C)CC[C@]5(C(=O)NCCNCCNCCN)CC[C@@]4(C)[C@]3(C)CC[C@H]2C1(C)C | 105% | 72.6% | 78.3% | 63.5% | 101% | 91.5% | 55.8% | 95.4% | 62.1% | 49.9% |
| Nc1c2c(nc3ccc(Br)cc13)CC(c1ccccc1)CC2=O (stereo not given) | 59.2% | 27.2% | 51.3% | 53.1% | 85.7% | 57.7% | 47.2% | 1.16% (active) | 19.7% | 29.3% |
| CC(C)c1cc(C(=O)O)c(O)c(C(C)C)c1.CC(C)c1cc(C(=O)O)c(O)c(C(C)C)c1.[Mn] | 118% | 102% | 101% | 85.5% | 106% | 103% | 100% | 126% | 95.1% | 99.2% |
| O=P(O)(c1ccccc1)c1ccccc1I | 96% | 94.7% | 99.3% | 83.4% | 102% | 106% | 90.1% | 92.6% | 94.6% | 97.7% |
| Cc1ccncc1C(=O)O | 121% | 97.5% | 94.6% | 88.7% | 123% | 97.2% | 95.9% | 89% | 140% | 122% |
| O=C1CN(c2ccccc2)C(=O)C1C(=O)Nc1ccc(Cl)c(Cl)c1 (stereo not given) | 18.1% [100 µM] | 47.4% [100 µM] | 17.6% [100 µM] | 5.84% [100 µM] (active) | 26.4% [100 µM] | 2.16% [100 µM] (active) | -2.42% [100 µM] (active) | 11.3% [100 µM] | 35.9% [100 µM] | 6.47% [100 µM] (active) |
| CCc1cccc(CC)c1NC(=O)c1sc2nc3c(cc2c1N)CCCC3 | 56.3% | 88.9% | 83.5% | 57.7% | 90.5% | 71.8% | 64.6% | 40.2% | 60.7% | 61.9% |
| CC(=O)c1c(C)[nH]c(-c2nc3ccc(N4CCN(C)CC4)cc3[nH]2)c1-c1ccc(OCC2CCOCC2)cc1 | 53.3% | 35.6% | 39.9% | 6.97% (active) | -5.8% (active) | 19.2% | 12.4% | 30.8% | 30.9% | 47.5% |
| O=C1C(=O)c2ccccc2C(O)=C1CCCc1ccc(C2CCCCC2)cc1 | 104% | 60.2% | 43.2% | 75.9% | 52.5% | 37% | 19.7% | 56.7% | 9.07% (active) | 29.2% |
| O=[N+]([O-])c1ccc(N/N=C(\C(=N/Nc2ccc([N+](=O)[O-])cc2[N+](=O)[O-])c2ccccc2)c2ccccc2)c([N+](=O)[O-])c1 | 95.9% | 108% | 97.5% | 86.4% | -1.75% (active) | 95.7% | 81.1% | 103% | 58.4% | 92.2% |
